Experimental findings from PubChem BioAssay (Tox21) are described below.

Inconclusive results are not listed. Entries that show only a call come without a potency. The source made the active and inactive calls. Calls come from the whole dose curve.

A short description of the assay: cAMP Responsive Elements (CRE) small molecule agonists, cell-based qHTS assay (AID 1963590). Conditions: CRE-bla HEK293T, beta-lactamase FRET ratio, 3 h; series mostly up to 92.4 µM. An excerpt:
U.S. Tox21 Program National Center for Advancing Translational Sciences [NCATS] Division of Preclinical Innovation [DPI] U.S. Environmental Protection Agency [EPA] National Institutes of Environmental Health Sciences [NIEHS] National Toxicology Program [NTP] U.S. Food and Drug Administration [FDA] Tox21 Assay Overview: CREB (cyclic-AMP Responsive Element Binding Protein) is a cellular transcription factor. It binds to certain DNA sequences called cAMP Responsive Elements (CRE) and regulates the transcription of the genes. […] This cell line can be used to find agonists/antagonists of the cyclic AMP signaling pathway. The activation of the report gene under culture conditions can be detected by fluorescence intensity. This cell line has been used to screen the Tox21 10K compound library to identify agonists that induce oxidative stress.
Tox21 Assay Protocol Summary: CRE-bla Hek 293T cells were suspended in assay medium (DMEM containing 10% dialyzed FBS, 0.1 mM NEAA, 1 mM sodium pyruvate and 25 mM HEPES) and dispensed at 2,000 cells/5 uL /well into 1536-well black wall/clear bottom plates using a Multidrop Combi (ThermoFisher Scientific, Waltham, MA) dispenser. After the assay plates were incubated at 37 C/5% CO2 for 18 hrs, 23 nL of compounds dissolved in DMSO, positive controls or DMSO only was transferred to the assay plate by a pintool workstation (Kalypsys, San Diego, CA). After the plates were incubated at 37 C/5% CO2 for 3 hrs, 1 uL of LiveBLAzer B/G FRET substrate (Invitrogen, Carlsbad, CA) was added to each well using Bioraptr Flying Reagent Dispenser (FRD, Aurora Discovery, San Diego, CA). The plates were incubated at room temperature for 2 h.
In general terms: Quantitative high-throughput screening tests each substance at several concentrations.
As for `CCCC1CCC(=O)O1` (stereo not given), the Potency entry was “inactive”. As to `O=C(CCC1CCN(Cc2ccccc2)CC1)c1ccc2c(c1)NCCCC2`, the Potency result is “inactive”. For `CCCCC(CC)COC(=O)CC#N` (stereo not given), the Potency entry is “inactive”. `N#CCC(=O)NN`: the Potency result was “inactive”.

With `O=C1OC(=O)c2cccc3cccc1c23`, the Potency result was “inactive”. Take `CC(C)(C)c1cc(CCC(=O)NN)cc(C(C)(C)C)c1O`: the Potency result is “inactive”.

Turning to `CC(=O)OC(C)c1ccccc1` (stereo not given), the Potency entry is “inactive”.

For the compound `CC(=O)NC(=O)c1ccccc1O`, the Potency result was “inactive”. Turning to `CCC(=O)Nc1ccc(O)cc1`, the Potency entry was “inactive”. Still for that read-out and setting: next, `CC(C)OC(=O)c1ccccc1`: “inactive”; `CNS(=O)(=O)Cc1ccc2[nH]cc(CCN(C)C)c2c1`: “inactive”.

Consider `C#Cc1ccc(-c2ccccc2F)cc1`, for which the Potency result was “inactive”. In the case of `Oc1cccc(O)c1O`, the Potency entry was “inactive”. Take `CC(C)=CCC/C(C)=C/CC/C(C)=C/C(=O)OCC(=O)[C@@]1(O)CC[C@H]2[C@@H]3CCC4=CC(=O)C=C[C@]4(C)[C@H]3[C@@H](O)C[C@@]21C`: the Potency result was “inactive”. As to `FC(F)(F)C(F)(F)C(F)(F)C(F)(F)C(F)(F)C(F)(F)C(F)(F)C(F)(F)C(F)(F)C(F)(F)F`, the activation is -1.41% [at 8.39 µM] (inactive). Still for that read-out and setting: next, `CCCCCCCCCCOc1cc2c(=O)c(C(=O)OCC)c[nH]c2cc1OCC`: 0.069% [at 8.39 µM] (inactive). On to `CN(C)CCN(C)CCN(C)C`, for which the Potency result is “inactive”. For `CCCCCCCCCCCCOC(=O)c1ccc(O)cc1`, the Potency entry was “inactive”. Turning to `Cc1cccc(C)c1OCC(C)N` (stereo not given), the Potency result was “inactive”.

For the compound `CCN(CC)CCNc1ccc(CNC=O)c2sc3ccc(OC)cc3c(=O)c12`, the Potency result is “inactive”. `CO[Si](OC)(OC)OC`: the Potency result is “inactive”. With `CCO`, the Potency entry is “inactive”. For the compound `CCOC(=O)OC(C)OC1=C(C(=O)Nc2ccccn2)N(C)S(=O)(=O)c2ccccc21` (stereo not given), the Potency entry is “inactive”.

Take `O=[N+]([O-])c1cccc(I)c1`: the Potency entry was “inactive”. Take `C[C@@H]1C[C@H]2[C@@H]3CCC4=CC(=O)C=C[C@]4(C)[C@@]3(F)[C@@H](O)C[C@]2(C)[C@@]1(O)C(=O)COP(=O)(O)O`: the Potency entry was “inactive”. As to `C#CC(C)N(C)C(=O)Nc1ccc(Cl)cc1` (stereo not given), the Potency entry was “inactive”.

For `Cc1c(NC(C)C)c(=O)n(-c2ccccc2)n1C`, the Potency entry was “inactive”. Same read-out and setting: next, `CCC(C)c1nccnc1OC` (stereo not given): “inactive”. For `OC[C@H]1O[C@@H](O[C@@H]2[C@@H](CO)O[C@](O)(CO)[C@H]2O)[C@H](O)[C@@H](O)[C@H]1O`, the Potency result was “inactive”. As for `CC(C)(C)CC(=O)OCC(=O)[C@@]1(O)CC[C@H]2[C@@H]3CCC4=CC(=O)C=C[C@]4(C)[C@H]3[C@@H](O)C[C@@]21C`, the Potency entry is “inactive”. `CCOC(=O)/C=C/C(=O)O`: the Potency result is “inactive”. On to `C[C@H]1C[C@H]2[C@@H]3CCC4=CC(=O)C=C[C@]4(C)[C@@]3(F)[C@@H](O)C[C@]2(C)[C@@]1(O)C(=O)COP(=O)(O)O`, for which the Potency result is “inactive”. Same read-out and setting: next, `CCCCCCCC/C=C\CCCCCCCC(=O)OC[C@@H](O)[C@H]1OC[C@H](O)[C@H]1O`: “inactive”; `CCN(CC)C(=O)Nc1ccc(OCC(O)CNC(C)(C)C)c(C(C)=O)c1` (stereo not given): “inactive”. `CCNS(=O)(=O)c1ccc(C)cc1`: the Potency result was “inactive”. For the compound `CC1(N)CCC(C(C)(C)N)CC1` (stereo not given), the Potency entry was “inactive”.

Regarding `CC[N+]1(CC)CCC(=C(c2ccccc2)c2ccccc2)C1C` (stereo not given), the Potency result was “inactive”. On to `O=C(OOC(=O)c1ccccc1)c1ccccc1`, for which the Potency result was “inactive”. As to `CCOC(=O)c1ccc(I)cc1`, the Potency result was “inactive”. Still for that read-out and setting: next, `NCC1CCC(C(=O)Oc2ccc(CCC(=O)O)cc2)CC1` (stereo not given): “inactive”.
